Measurements from PubChem BioAssay.
The source made the active and inactive calls.

Columns and labels:
[1] = binders of probe aFSTL3 on microarray, primary screen, stem cell growth factor project, biochemical, small-molecule microarray, fluorescence 635/667 (AID 1064); conditions: higher = more signal;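 note: measures binding of the biotinylated anti-FSTL3 antibody to printed compounds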
[2] = binders from COS7 lysate, DM2A8 probe, primary screen, torsin A project, cell lysate, small-molecule microarray, fluorescence 635/667 (AID 1065); conditions: higher = more signal, COS7 lysate expressing mutant human TOR1A
[3] = binders of probe aFGF2 on microarray, primary screen, stem cell growth factor project, biochemical, small-molecule microarray, fluorescence 635/667 (AID 1067); conditions: higher = more signal;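 note: measures binding of biotinylated aFGF2 protein to printed compounds on slides; z-score merges feature fluorescence and signal-to-noise across triplicate slides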
[4] = binders of probe aFGF10 on microarray, primary screen, stem cell growth factor project, biochemical, small-molecule microarray, fluorescence 635/667 (AID 1071); conditions: higher = more signal;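 note: score merges 667 nm spot intensity and signal to noise from triplicate slides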
[5] = target: Neurogenic locus notch homolog protein 2 (Homo sapiens) (UniProt Q04721); test: Notch2 binders on small-molecule microarrays, primary screen, biochemical, small-molecule microarray, 635 nm fluorescence, stem cell growth factors (AID 1073); conditions: Notch2 binding, higher = more signal
Sequence of Neurogenic locus notch homolog protein 2 (Homo sapiens) (Q04721 whole entry, looked up, canonical isoform): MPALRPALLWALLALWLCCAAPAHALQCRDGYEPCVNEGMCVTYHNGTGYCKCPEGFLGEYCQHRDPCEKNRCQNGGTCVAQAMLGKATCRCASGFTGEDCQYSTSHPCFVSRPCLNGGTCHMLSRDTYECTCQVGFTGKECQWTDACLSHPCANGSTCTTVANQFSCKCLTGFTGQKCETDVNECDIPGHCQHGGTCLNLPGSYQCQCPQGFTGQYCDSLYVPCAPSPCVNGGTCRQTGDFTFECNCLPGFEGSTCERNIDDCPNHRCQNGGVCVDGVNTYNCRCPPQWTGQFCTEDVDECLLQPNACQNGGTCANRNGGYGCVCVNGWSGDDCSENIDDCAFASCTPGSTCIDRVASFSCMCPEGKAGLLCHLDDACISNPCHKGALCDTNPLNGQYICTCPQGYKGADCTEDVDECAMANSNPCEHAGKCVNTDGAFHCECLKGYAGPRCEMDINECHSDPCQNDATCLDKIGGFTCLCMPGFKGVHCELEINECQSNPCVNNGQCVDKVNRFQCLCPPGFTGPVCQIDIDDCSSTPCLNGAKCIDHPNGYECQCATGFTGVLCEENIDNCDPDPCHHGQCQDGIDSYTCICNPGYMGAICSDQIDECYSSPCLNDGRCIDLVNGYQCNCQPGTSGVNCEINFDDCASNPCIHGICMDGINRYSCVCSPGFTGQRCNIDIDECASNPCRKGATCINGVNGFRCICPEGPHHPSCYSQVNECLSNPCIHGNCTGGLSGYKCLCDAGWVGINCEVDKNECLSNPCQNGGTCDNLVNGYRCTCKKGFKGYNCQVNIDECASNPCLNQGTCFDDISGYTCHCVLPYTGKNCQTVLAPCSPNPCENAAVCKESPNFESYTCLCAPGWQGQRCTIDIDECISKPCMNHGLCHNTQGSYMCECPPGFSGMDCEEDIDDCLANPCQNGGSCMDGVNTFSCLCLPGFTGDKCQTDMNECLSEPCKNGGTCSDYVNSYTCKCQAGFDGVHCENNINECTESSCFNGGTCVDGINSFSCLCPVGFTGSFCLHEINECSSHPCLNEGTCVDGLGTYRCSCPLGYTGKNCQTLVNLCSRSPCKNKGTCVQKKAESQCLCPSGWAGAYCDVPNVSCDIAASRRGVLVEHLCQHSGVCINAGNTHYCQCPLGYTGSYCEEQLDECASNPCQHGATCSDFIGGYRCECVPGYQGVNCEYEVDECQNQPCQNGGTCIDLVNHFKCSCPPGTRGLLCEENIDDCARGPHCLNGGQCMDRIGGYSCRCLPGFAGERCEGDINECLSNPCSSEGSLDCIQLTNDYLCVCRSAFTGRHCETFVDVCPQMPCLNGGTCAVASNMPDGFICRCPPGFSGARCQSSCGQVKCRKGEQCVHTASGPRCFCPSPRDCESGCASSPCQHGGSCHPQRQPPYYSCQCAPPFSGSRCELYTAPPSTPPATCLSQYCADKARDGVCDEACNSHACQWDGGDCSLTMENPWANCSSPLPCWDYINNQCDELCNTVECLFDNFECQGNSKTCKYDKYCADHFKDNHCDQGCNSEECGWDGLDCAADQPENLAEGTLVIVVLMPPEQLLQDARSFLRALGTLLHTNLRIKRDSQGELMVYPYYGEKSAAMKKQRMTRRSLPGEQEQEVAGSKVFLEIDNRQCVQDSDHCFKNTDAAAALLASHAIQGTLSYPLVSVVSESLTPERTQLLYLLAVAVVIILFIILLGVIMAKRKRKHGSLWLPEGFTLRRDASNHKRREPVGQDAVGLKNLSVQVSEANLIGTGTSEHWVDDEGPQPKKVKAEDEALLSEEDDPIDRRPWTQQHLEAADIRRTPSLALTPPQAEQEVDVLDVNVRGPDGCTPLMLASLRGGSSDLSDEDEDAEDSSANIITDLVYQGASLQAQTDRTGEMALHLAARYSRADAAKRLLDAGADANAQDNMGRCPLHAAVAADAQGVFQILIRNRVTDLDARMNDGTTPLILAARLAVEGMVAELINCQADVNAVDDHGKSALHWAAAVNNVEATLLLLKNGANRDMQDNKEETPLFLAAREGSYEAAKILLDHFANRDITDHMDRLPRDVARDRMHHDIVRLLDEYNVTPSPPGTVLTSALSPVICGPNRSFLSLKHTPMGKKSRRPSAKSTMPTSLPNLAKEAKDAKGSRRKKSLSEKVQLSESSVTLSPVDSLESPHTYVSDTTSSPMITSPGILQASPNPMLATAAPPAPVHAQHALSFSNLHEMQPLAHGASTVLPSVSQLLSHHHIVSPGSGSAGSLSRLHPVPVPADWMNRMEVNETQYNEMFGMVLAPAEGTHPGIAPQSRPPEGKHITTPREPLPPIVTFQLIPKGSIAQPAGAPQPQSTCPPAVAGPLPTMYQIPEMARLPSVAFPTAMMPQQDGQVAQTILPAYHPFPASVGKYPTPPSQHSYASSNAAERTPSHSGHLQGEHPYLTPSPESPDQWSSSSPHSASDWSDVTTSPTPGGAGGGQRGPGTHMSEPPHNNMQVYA

[6] = target: Pro-neuregulin-1, membrane-bound isoform (Homo sapiens) (UniProt Q02297); test: NRG1 binders on small-molecule microarrays, primary screen, psychiatric disease protein project, biochemical, small-molecule microarray, fluorescence 635/667 (AID 1075); conditions: NRG1 binding, 635 nm fluorescence, higher = more signal;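 note: score combines 667 nm spot fluorescence with signal to noise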
Sequence of Pro-neuregulin-1, membrane-bound isoform (Homo sapiens) (Q02297 whole entry, looked up, the tested form may be a part, canonical isoform): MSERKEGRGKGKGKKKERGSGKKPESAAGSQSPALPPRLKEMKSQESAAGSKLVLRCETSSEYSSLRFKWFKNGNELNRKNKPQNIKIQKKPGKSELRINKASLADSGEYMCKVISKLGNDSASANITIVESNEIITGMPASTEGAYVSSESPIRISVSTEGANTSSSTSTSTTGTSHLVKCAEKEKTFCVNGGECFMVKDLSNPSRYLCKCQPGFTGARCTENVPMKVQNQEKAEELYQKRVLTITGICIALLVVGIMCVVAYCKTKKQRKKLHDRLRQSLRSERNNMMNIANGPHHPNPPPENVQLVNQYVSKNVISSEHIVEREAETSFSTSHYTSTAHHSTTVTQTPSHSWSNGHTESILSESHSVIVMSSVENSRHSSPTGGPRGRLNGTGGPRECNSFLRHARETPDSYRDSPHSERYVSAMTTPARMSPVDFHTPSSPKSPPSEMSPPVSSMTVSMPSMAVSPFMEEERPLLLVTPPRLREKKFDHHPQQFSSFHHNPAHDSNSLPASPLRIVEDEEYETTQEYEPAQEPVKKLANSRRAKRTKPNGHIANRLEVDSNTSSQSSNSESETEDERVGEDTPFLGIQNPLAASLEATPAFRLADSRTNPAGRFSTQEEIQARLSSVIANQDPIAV

[7] = tested on: Neuregulin-1 EGF-like domain; test: binders of neuregulin-1 EGF-like domain, primary screen, biochemical, small-molecule microarray, 635 nm fluorescence (AID 1081); conditions: small-molecule microarray binding, higher = more signal;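 note: binding of the protein to compounds printed on small-molecule microarray slides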
[8] = FRG1 promoter luciferase signal modulators, primary screen, FRG1 inhibition for FSHD, cell-based, C2C12 myotubes, firefly/Renilla luciferase, luminescence (AID 1084); conditions: higher = more signal, called active from +8 up or from −8 down
[9] = binders of probe aFST on microarray, primary screen, stem cell growth factor project, biochemical, small-molecule microarray, fluorescence 635/667 (AID 1086); conditions: higher = more signal;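 note: score merges 667 nm fluorescence with signal-to-noise of each printed compound spot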
[10] = binders of probe aHhip on microarray, primary screen, stem cell growth factor project, biochemical, small-molecule microarray, fluorescence 635/667 (AID 1087); conditions: higher = more signal;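 note: score merges spot fluorescence at 667nm with spot signal to noise ratio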

CCOC(=O)C[C@H]1[C@H](OC(=O)c2ccc(C(=O)c3ccccc3)cc2)[C@@H](NC(=O)CC(C)C)c2cc(OCCCO)ccc2N1C(=O)c1ccccc1
composite z-score [1]: -0.399 | composite z-score [2]: 0.275 | composite z-score [3]: -0.0266 | composite z-score [4]: 0.542 | composite z-score [5]: 1.2 | composite z-score [6]: 0.807 | composite z-score [7]: 0.996 | z-score [8]: -0.16 (inactive) | composite z-score [9]: 0.766 | composite z-score [10]: 0.0129

COC(=O)C/C=C/C[C@]1(O)C(=O)N(C)c2ccccc21
composite z-score [1]: -0.408 | composite z-score [2]: 0.598 | composite z-score [3]: -0.148 | composite z-score [4]: -0.294 | composite z-score [5]: 0.223 | composite z-score [6]: -0.419 | composite z-score [7]: 0.797 | z-score [8]: -1.59 (inactive) | composite z-score [9]: 0.164 | composite z-score [10]: -0.0708

COC(=O)[C@@H]1N=C(c2ccc(OCCCO)cc2)O[C@@H]1C
composite z-score [1]: 0.0684 | composite z-score [2]: 0.331 | composite z-score [3]: -0.0627 | composite z-score [4]: 0.509 | composite z-score [5]: 0.108 | composite z-score [6]: -0.519 | composite z-score [7]: 0.155 | z-score [8]: 5.05 (inactive) | composite z-score [9]: 0.195 | composite z-score [10]: 0.0139

COCCCNC(=O)[C@@H]1c2ccccc2C(=O)N(C(C)C)[C@H]1c1ccc(CO)cc1
composite z-score [1]: 0.312 | composite z-score [2]: 0.355 | composite z-score [3]: -0.051 | composite z-score [4]: -0.373 | composite z-score [5]: 0.0446 | composite z-score [6]: 0.576 | composite z-score [7]: 0.763 | z-score [8]: -0.215 (inactive) | composite z-score [9]: 0.0241 | composite z-score [10]: -0.249

C=CCN1Cc2ccccc2[C@@H]2OC(c3ccc(OCCCO)cc3)=N[C@]2(CC=C)C1=O
composite z-score [1]: 1.41 | composite z-score [2]: 0.629 | composite z-score [3]: 0.32 | composite z-score [4]: 0.0911 | composite z-score [5]: 0.848 | composite z-score [6]: 0.955 | composite z-score [7]: 1.06 | z-score [8]: -0.479 (inactive) | composite z-score [9]: 2.47 | composite z-score [10]: -0.159

O=C1N(Cc2ccccc2)c2ccccc2C[C@]12N=C(c1ccc(OCCCO)cc1)O[C@@H]2c1ccccc1
composite z-score [1]: 0.0854 | composite z-score [2]: 0.278 | composite z-score [3]: -0.125 | composite z-score [4]: 0.576 | composite z-score [5]: 0.699 | composite z-score [6]: 0.888 | composite z-score [7]: 1.09 | z-score [8]: -0.724 (inactive) | composite z-score [9]: -0.0607 | composite z-score [10]: -0.0994

C=C(COC)/C(=C/C[C@H](OC(=O)c1ccncc1)c1ccc(CO)o1)c1cnc2ccccc2c1
composite z-score [1]: 0.138 | composite z-score [2]: 0.47 | composite z-score [3]: -0.124 | composite z-score [4]: 0.741 | composite z-score [5]: 1.21 | composite z-score [6]: 0.98 | composite z-score [7]: 1.14 | z-score [8]: 1.29 (inactive) | composite z-score [9]: -0.0236 | composite z-score [10]: -0.113

Cc1ccc(S[C@]2(C(=O)NCC(F)(F)F)CC(=O)N(Cc3cc(C(F)(F)F)cc(C(F)(F)F)c3)[C@@H]2c2ccc(CO)cc2I)cc1
composite z-score [1]: 0.225 | composite z-score [2]: 1.52 | composite z-score [3]: -0.128 | composite z-score [4]: -0.41 | composite z-score [5]: -1.14 | composite z-score [6]: 0.848 | composite z-score [7]: 0.434 | z-score [8]: -0.326 (inactive) | composite z-score [9]: -0.666 | composite z-score [10]: -0.409

CS(=O)(=O)CCOC(=O)C1=CC(CCCO)=CC(c2ccc(CN3CCCC3)cc2)N(Cc2sc3ccccc3c2Cl)C=C1C(=O)OCCS(C)(=O)=O (stereo not given)
composite z-score [1]: 0.0681 | composite z-score [2]: 2.14 | composite z-score [3]: 0.198 | composite z-score [4]: 1.3 | composite z-score [5]: 1.62 | composite z-score [6]: 2.16 | composite z-score [7]: 1.22 | z-score [8]: 0.168 (inactive) | composite z-score [9]: 0.888 | composite z-score [10]: 0.0053

NC(=O)NCC#Cc1ccc2c(c1)[C@]1(C(=O)N2)[C@H](c2ccccc2OCCO)N2[C@H](c3ccccc3)[C@H](c3ccccc3)OC(=O)[C@H]2[C@@H]1C(=O)NC[C@H](O)c1ccccc1
composite z-score [1]: -0.0058 | composite z-score [2]: 1.37 | composite z-score [3]: -0.085 | composite z-score [4]: 0.262 | composite z-score [5]: -0.667 | composite z-score [6]: 0.319 | composite z-score [7]: -0.32 | z-score [8]: -0.308 (inactive) | composite z-score [9]: -0.312 | composite z-score [10]: -0.122

CCCCCCc1nc(Cc2cc(OC)c(OC)c(OC)c2)cc2c1[Si](C(C)C)(C(C)C)OC2
composite z-score [1]: -0.288 | composite z-score [2]: -0.117 | composite z-score [3]: -0.0909 | composite z-score [4]: 0.0277 | composite z-score [5]: -0.196 | composite z-score [6]: -0.184 | composite z-score [7]: -0.434 | z-score [8]: 1.06 (inactive) | composite z-score [9]: -0.0763 | composite z-score [10]: -0.0427

Cc1ccc(F)cc1S(=O)(=O)N[C@@H]1CCN(Cc2ccc(Br)cc2)C1
composite z-score [1]: -0.414 | composite z-score [2]: 0.673 | composite z-score [3]: -0.23 | composite z-score [4]: -0.207 | composite z-score [5]: 0.414 | composite z-score [6]: -0.107 | composite z-score [7]: 0.035 | z-score [8]: -2.08 (inactive) | composite z-score [9]: 0.258 | composite z-score [10]: -0.0994

COC(=O)[C@@]1(Cc2ccc(F)cc2)[C@H]2c3cc(C(=O)N(C)C)n(Cc4ccc(OC(F)(F)F)cc4)c3C[C@H]2CN1C(=O)c1ccccc1
composite z-score [1]: -0.252 | composite z-score [2]: 0.34 | composite z-score [3]: -0.12 | composite z-score [4]: 0.369 | composite z-score [5]: 0.708 | composite z-score [6]: 0.109 | composite z-score [7]: 0.429 | z-score [8]: 0.306 (inactive) | composite z-score [9]: 0.402 | composite z-score [10]: -0.305

COc1ccc([Si](C)(C)[C@@H]2[C@@H](CCO)O[C@]3(C(=O)N(Cc4ccccc4)c4ccc(N5C(=O)c6cccc7cccc5c67)cc43)[C@H]2C)cc1
composite z-score [1]: 0.107 | composite z-score [2]: -0.908 | composite z-score [3]: -0.0729 | composite z-score [4]: -0.086 | composite z-score [5]: -0.0923 | composite z-score [6]: 0.367 | composite z-score [7]: 0.609 | z-score [8]: 0.0135 (inactive) | composite z-score [9]: -0.175 | composite z-score [10]: -0.271

COc1ccc(CCNC(=O)[C@@H]2c3ccccc3C(=O)N(C3CCCCC3)[C@H]2c2ccc(CO)cc2)cc1
composite z-score [1]: 0.0003 | composite z-score [2]: 1.3 | composite z-score [3]: 0.104 | composite z-score [4]: 0.329 | composite z-score [5]: 0.785 | composite z-score [6]: 1.05 | composite z-score [7]: 1.24 | z-score [8]: -0.335 (inactive) | composite z-score [9]: 0.246 | composite z-score [10]: -0.0645

C=CC[C@@H](OC(=O)Nc1ccc(SC)cc1)c1ccc(O)c(F)c1
composite z-score [1]: 0.401 | composite z-score [2]: 0.601 | composite z-score [3]: -0.0729 | composite z-score [4]: 0.165 | composite z-score [5]: -0.131 | composite z-score [6]: 1.7 | composite z-score [7]: 1.21 | z-score [8]: 6.7 (inactive) | composite z-score [9]: -0.277 | composite z-score [10]: -0.0645
